# PMC7862700, “An all-to-all approach to the identification of sequence-specific readers for epigenetic DNA modifications on cytosine”
# Experiments:
# Experiment in all cases: DAPPL (digital affinity profiling via proximity ligation, sequencing); 10 mM Tris-HCl pH 7.5, 50 mM NaCl, 1 mM DTT, 4% glycerol, room temperature, 30 min; GST-TFs on glutathione beads, 16-mer random dsDNA library, 0.1% formaldehyde crosslink after washing; high values mean tight binding
# Conditions in all cases: protein: recombinant; tags: N-terminal GST; dsDNA, one strand shown
# ETV1 = ETV1 (Homo sapiens, UniProt P50549 1-477)
# Summary of the method: (§1)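 Each value of binding signal is a hexamer's read frequency for a factor divided by the same hexamer's frequency in the tag-only sample. Barcoded, bead-captured GST fusions of human transcription factors made in yeast were pooled with that sample and incubated with 200 nmole of a random double-stranded 16-mer DNA library in Tris/NaCl/DTT/glycerol buffer at room temperature for 30 min. Washing, 0.1% formaldehyde crosslinking, proximity ligation, PCR and Illumina NextSeq500 sequencing followed.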
# ERF = biological target: T1, ERF (Homo sapiens, UniProt P50548 1-548)
# T1 sequence: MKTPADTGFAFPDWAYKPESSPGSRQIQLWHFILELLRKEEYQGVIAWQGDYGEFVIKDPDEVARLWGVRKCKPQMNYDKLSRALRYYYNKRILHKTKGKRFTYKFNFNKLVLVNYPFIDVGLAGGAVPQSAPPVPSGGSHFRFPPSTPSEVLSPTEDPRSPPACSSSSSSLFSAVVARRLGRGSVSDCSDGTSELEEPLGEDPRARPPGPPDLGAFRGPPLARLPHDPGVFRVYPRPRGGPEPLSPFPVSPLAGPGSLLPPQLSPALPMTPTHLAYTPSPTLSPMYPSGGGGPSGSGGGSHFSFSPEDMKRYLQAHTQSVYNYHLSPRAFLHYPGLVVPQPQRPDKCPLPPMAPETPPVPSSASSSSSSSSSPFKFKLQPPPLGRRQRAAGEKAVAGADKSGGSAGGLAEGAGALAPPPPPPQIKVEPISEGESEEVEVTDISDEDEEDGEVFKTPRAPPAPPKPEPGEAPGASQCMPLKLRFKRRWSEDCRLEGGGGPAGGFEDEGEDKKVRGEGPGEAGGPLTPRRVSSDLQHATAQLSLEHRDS
# Summary of the method: as §1
# ETV3L = biological target: T2, ETV3L (Homo sapiens, UniProt Q6ZN32 1-361)
# T2 sequence: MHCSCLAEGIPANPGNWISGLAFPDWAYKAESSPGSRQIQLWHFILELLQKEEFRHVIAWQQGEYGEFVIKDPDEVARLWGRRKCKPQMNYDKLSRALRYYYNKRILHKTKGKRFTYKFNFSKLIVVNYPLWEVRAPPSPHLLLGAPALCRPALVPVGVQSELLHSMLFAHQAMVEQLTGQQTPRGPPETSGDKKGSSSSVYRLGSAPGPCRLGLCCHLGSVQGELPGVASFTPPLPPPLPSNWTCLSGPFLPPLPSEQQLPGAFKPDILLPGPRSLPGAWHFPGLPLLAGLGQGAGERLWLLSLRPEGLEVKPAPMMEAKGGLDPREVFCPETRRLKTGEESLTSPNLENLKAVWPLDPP
# Summary of the method: as §1
# ETS2 = biological target: T3, ETS2 (Homo sapiens, UniProt P15036 1-469)
# T3 sequence: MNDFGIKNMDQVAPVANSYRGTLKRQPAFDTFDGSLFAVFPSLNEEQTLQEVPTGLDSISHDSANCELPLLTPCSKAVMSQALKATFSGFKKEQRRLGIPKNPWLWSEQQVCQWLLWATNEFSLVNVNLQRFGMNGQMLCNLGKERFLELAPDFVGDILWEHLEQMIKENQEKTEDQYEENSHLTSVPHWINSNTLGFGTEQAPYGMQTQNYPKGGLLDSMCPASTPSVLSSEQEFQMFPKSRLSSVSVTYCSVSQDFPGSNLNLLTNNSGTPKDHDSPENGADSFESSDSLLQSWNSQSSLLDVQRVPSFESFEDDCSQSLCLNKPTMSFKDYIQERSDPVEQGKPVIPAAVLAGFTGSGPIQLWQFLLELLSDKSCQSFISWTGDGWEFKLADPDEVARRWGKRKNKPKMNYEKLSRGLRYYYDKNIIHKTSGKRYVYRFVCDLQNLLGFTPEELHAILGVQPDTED
# Summary of the method: as §1
# SPDEF = biological target: T4, SPDEF (Homo sapiens, UniProt O95238 1-335)
# T4 sequence: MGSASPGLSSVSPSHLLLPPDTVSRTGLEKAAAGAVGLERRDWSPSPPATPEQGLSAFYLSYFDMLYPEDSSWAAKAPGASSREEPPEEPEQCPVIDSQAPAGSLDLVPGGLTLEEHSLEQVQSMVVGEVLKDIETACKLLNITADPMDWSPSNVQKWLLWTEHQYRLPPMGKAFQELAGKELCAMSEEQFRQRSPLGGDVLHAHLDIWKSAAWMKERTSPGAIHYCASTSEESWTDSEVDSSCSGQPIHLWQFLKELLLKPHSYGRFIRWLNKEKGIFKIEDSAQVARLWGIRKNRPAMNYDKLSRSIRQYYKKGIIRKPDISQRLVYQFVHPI
# Summary of the method: as §1
# ETV7 = biological target: T5, ETV7 (Homo sapiens, UniProt Q9Y603 1-341)
# T5 sequence: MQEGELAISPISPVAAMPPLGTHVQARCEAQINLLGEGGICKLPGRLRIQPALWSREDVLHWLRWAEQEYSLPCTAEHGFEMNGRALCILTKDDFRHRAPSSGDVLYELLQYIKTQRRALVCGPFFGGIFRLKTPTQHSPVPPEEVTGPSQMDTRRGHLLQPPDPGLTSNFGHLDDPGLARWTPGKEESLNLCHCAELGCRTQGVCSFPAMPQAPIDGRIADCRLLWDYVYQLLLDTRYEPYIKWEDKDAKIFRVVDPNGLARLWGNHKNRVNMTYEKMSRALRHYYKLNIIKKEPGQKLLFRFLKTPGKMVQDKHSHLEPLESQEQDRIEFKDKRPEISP
# Summary of the method: as §1
# ELF5 = biological target: T6, ELF5 (Homo sapiens, UniProt Q9UKW6-2 1-255)
# T6 sequence: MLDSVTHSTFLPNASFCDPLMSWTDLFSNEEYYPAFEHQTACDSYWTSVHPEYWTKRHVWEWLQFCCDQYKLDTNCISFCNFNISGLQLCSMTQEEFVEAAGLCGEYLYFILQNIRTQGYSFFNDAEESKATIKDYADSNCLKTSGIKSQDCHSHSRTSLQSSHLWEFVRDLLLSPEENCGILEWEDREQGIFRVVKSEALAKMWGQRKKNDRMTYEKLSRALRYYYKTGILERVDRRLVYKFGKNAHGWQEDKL
# Summary of the method: as §1
# ETV3 = biological target: T7, ETV3 (Homo sapiens, UniProt P41162-2 1-143)
# T7 sequence: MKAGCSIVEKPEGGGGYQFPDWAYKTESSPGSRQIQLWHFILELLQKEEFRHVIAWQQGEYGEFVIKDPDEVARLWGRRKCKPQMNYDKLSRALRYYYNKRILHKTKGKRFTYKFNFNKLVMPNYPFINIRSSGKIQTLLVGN
# Summary of the method: as §1
# ETV6 = ETV6 (Homo sapiens, UniProt P41212 1-452)
# Summary of the method: as §1
# Chain of ETV6 (P41212 whole entry): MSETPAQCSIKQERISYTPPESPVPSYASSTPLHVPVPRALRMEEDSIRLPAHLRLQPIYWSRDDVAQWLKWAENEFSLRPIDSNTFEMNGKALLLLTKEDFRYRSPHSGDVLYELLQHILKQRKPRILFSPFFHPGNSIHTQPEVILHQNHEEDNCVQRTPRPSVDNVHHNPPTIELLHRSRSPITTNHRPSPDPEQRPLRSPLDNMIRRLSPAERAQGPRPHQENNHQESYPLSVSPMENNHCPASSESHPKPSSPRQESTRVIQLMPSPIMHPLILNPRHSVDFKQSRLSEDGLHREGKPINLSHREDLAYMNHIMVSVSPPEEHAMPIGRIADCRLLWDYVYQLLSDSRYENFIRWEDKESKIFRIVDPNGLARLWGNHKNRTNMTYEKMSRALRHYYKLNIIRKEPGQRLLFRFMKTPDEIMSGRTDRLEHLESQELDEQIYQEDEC
# Chain of ETV1 (P50549 whole entry, the tested form may be a part): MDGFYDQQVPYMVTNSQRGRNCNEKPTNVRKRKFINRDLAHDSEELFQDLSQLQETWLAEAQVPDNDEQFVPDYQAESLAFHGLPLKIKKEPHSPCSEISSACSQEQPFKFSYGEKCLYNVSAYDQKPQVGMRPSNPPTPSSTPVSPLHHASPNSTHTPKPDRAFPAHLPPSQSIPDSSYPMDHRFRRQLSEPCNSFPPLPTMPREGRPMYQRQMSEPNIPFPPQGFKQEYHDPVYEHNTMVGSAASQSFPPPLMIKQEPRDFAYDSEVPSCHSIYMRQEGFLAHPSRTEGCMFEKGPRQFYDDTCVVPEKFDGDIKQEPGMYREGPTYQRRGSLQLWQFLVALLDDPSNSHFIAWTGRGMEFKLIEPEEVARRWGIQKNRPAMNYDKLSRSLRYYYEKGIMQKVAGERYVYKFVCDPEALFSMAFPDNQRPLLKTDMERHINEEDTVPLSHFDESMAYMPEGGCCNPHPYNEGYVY
sequence,measurement,setting,value
TAATCA,binding signal,ETV1,"1.14 fold enrichment (6-mer frequency, TF over GST control)"
same,binding signal,ERF,"1.09 fold enrichment (6-mer frequency, TF over GST control)"
same,binding signal,ETV3L,"1.12 fold enrichment (6-mer frequency, TF over GST control)"
same,binding signal,ETS2,"1.14 fold enrichment (6-mer frequency, TF over GST control)"
same,binding signal,SPDEF,"1.11 fold enrichment (6-mer frequency, TF over GST control)"
same,binding signal,ETV7,"1.1 fold enrichment (6-mer frequency, TF over GST control)"
same,binding signal,ELF5,"1.08 fold enrichment (6-mer frequency, TF over GST control)"
same,binding signal,ETV3,"1.15 fold enrichment (6-mer frequency, TF over GST control)"
same,binding signal,ETV6,"1.18 fold enrichment (6-mer frequency, TF over GST control)"
